The values that follow come from PubChem BioAssay AID720597 (Broad Institute, 2013).

Potency and affinity values are given separately. Activity calls are given as the source filed them.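 The calls were made as follows: active = fitted half-maximal dose no more than twice the top valid tested dose, for compounds that lower signal; inconclusive = fit invalid, or curve flat with activity between -70 and -30; inactive = potency past limit, curve flat within ±30, or signal increasing.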

NAD-dependent protein deacylase sirtuin-5, mitochondrial (Homo sapiens), sequence (Q9NXA8 whole entry, looked up): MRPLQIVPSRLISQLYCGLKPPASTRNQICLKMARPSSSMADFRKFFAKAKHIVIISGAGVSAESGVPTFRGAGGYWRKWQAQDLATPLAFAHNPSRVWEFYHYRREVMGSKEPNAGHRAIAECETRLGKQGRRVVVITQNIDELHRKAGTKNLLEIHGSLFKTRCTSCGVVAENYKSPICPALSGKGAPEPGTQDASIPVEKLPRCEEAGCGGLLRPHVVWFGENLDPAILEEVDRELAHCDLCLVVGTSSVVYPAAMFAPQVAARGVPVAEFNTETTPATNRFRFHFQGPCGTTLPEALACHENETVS

The test addresses NAD-dependent protein deacylase sirtuin-5, mitochondrial (Homo sapiens) (UniProt Q9NXA8). Briefly: SIRT5 deacylase inhibitors, dose response, biochemical, fluorescence imaging, cherry-pick, set 6 (AID 720597).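 Also: lower AMC signal can also come from blocking the trypsin step.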 The conditions noted are these: Purified SirT5, succinyl-peptide-AMC/trypsin fluorescence; series mostly up to 15 µM.
With `Cc1ccc(S(=O)(=O)N(C)C[C@@H]2OCCCC[C@@H](C)Oc3ccc(NS(=O)(=O)c4ccc(F)cc4)cc3C(=O)N([C@@H](C)CO)C[C@@H]2C)cc1`, the compound was classed as inactive.
With `O=C(CCN1CCCCC1)N[C@H]1CC[C@H](CC(=O)N2CCC(Cc3ccccc3)CC2)O[C@@H]1CO` the entry was “inactive”.
With `C[C@@H]1CN([C@@H](C)CO)C(=O)c2cccc(NS(=O)(=O)c3cn(C)cn3)c2O[C@H]1CN(C)C(=O)Nc1cccc2ccccc12` the entry was “inactive”; with `CNC[C@@H]1Oc2ccc(NC(=O)Nc3ccc(F)cc3)cc2CC(=O)N([C@H](C)CO)C[C@H]1C`, “inactive”.
For `COc1ccccc1-c1ccc2c(c1)O[C@@H](CN(C)S(=O)(=O)c1ccccc1)[C@H](C)CN([C@H](C)CO)S2(=O)=O` the value was “inactive”; for `C[C@@H]1CN([C@H](C)CO)S(=O)(=O)c2ccc(C#Cc3ccc(F)cc3)cc2O[C@H]1CN(C)S(=O)(=O)c1ccc(F)cc1`, “inactive”.
Turning to `CCCC(=O)Nc1ccc2c(c1)OC[C@H](C)N(Cc1ccccc1)C[C@H](C)[C@H](OC)CN(C)C2=O`, the compound was classed as inactive.
For `COc1ccccc1-c1ccc2c(c1)O[C@@H](CN(C)S(=O)(=O)c1ccc(F)cc1)[C@@H](C)CN([C@H](C)CO)S2(=O)=O`, the outcome was inactive.
With `O=S(=O)(c1ccc(F)cc1)N1CCCCN2[C@H](CO)[C@H](c3ccc(-c4ccccc4F)cc3)[C@@H]2C1` the entry was “inactive”.
With `O=C(NC1CCCC1)N1CCCCN2[C@H](C1)[C@H](c1ccc(/C=C/c3ccccc3)cc1)[C@@H]2CO` the entry was “inactive”.
For `Cc1ccc(S(=O)(=O)Nc2ccc3c(c2)C(=O)N([C@H](C)CO)C[C@H](C)[C@@H](CN(C)Cc2ccc(Cl)c(Cl)c2)OCCCC[C@H](C)O3)cc1` the value was “inactive”; for `COc1ccccc1NC(=O)N[C@H]1CC[C@H](CCNC(=O)c2ccc3c(c2)OCO3)O[C@@H]1CO`, “inactive”.
In the case of `O=S(=O)(c1ccc(F)cc1)N1CCCCN2[C@H](CO)[C@H](c3ccc(C#CC4CCCC4)cc3)[C@@H]2C1`, the outcome was inactive.
With `COc1ccc(NC(=O)Nc2ccc3c(c2)C(=O)N([C@H](C)CO)C[C@@H](C)[C@@H](CN(C)Cc2ccccc2)OCCCC[C@H](C)O3)cc1` the entry was “inactive”; with `COc1ccc(NC(=O)N(C)C[C@@H]2Oc3cc(C#CCC(C)C)ccc3S(=O)(=O)N([C@@H](C)CO)C[C@@H]2C)cc1`, “inactive”; with `COc1ccc(NC(=O)N(C)C[C@H]2Oc3cc(C#CCC(C)C)ccc3S(=O)(=O)N([C@H](C)CO)C[C@@H]2C)cc1`, “inactive”.
For `COc1ccc(S(=O)(=O)Nc2ccc3c(c2)C(=O)N([C@H](C)CO)C[C@H](C)[C@@H](CN(C)Cc2ccc(C(F)(F)F)cc2)OCCCC[C@H](C)O3)cc1` the value was “inactive”; for `O=C(Nc1cc(F)ccc1F)N1C[C@@H]2[C@H](c3ccccc31)[C@H](CO)N2Cc1ccncc1`, “inactive”; for `NC(=O)NCC#Cc1ccc2c(c1)[C@]1(C(=O)N2)[C@H](c2ccccc2OCCO)N2[C@H](c3ccccc3)[C@H](c3ccccc3)OC(=O)[C@H]2[C@@H]1C(=O)N1CCN(c2ncccn2)CC1`, “inactive”.
For `COCC(=O)N1[C@H](C#N)[C@H](c2ccccc2-c2cccc(F)c2)[C@H]1CO`, the outcome was inactive.
With `CC(C)C#Cc1ccc([C@@H]2[C@@H](CO)N3C(=O)CN(C(=O)c4ccc5c(c4)OCO5)C[C@H]23)cc1` the entry was “inactive”.
As to `COc1ccc(S(=O)(=O)N(C)C[C@H]2Oc3cc(C#CC4CCCC4)ccc3S(=O)(=O)N([C@@H](C)CO)C[C@@H]2C)cc1`, the compound was called inactive.
For `Cc1cccc(S(=O)(=O)N2CCCCN3[C@H](CO)[C@@H](c4ccc(-c5ccccc5)cc4)[C@H]3C2)c1` the value was “inactive”; for `C[C@@H]1CN([C@@H](C)CO)C(=O)c2cc(C#CCN(C)C)cnc2O[C@H]1CN(C)Cc1ccncc1`, “inactive”.
For `CN(C)CCCNC(=O)C[C@H]1CC[C@H]2[C@@H](COC[C@H](O)CN2S(=O)(=O)c2ccc(F)cc2)O1` the value was “inactive”; for `C[C@@H]1CN([C@H](C)CO)S(=O)(=O)c2ccc(/C=C/c3ccccc3)cc2O[C@H]1CN(C)C(=O)NC1CCCCC1`, “inactive”; for `C[C@H]1CN([C@@H](C)CO)S(=O)(=O)c2ccc(C#Cc3cccc(F)c3)cc2O[C@H]1CN(C)S(=O)(=O)c1ccccc1F`, “inactive”.
With `Cc1ccc(CN(C)C[C@@H]2OCc3cnnn3CCCC(=O)N([C@H](C)CO)C[C@@H]2C)cc1`, the outcome was inactive.
For `C[C@H](O)C#Cc1cnc2c(c1)C(=O)N([C@H](C)CO)C[C@H](C)[C@@H](CN(C)CC1CCCC1)O2` the value was “inactive”; for `COc1cccc(NC(=O)N(C)C[C@@H]2OCc3cn(nn3)CCCC(=O)N([C@H](C)CO)C[C@H]2C)c1`, “inactive”.
With `C[C@H]1CN([C@@H](C)CO)S(=O)(=O)c2ccc(C3=CCCC3)cc2O[C@@H]1CN(C)Cc1ccccc1` the entry was “inactive”; with `C[C@H](CO)N1C[C@H](C)[C@H](CN(C)Cc2ccc(-c3ccccc3)cc2)OCc2ccccc2-c2ccccc2C1=O`, “inactive”; with `COc1ccc(NC(=O)N(C)C[C@@H]2Oc3cc(C#CCC(C)C)ccc3S(=O)(=O)N([C@H](C)CO)C[C@@H]2C)cc1`, “inactive”.
For `C[C@@H]1CCCCO[C@@H](CN(C)C(=O)CCCN(C)C)[C@@H](C)CN([C@H](C)CO)C(=O)c2cc(NS(=O)(=O)c3ccccc3)ccc2O1` the value was “inactive”; for `CC(C)CC#Cc1ccc2c(c1)O[C@@H](CN(C)Cc1ccccc1F)[C@H](C)CN([C@H](C)CO)S2(=O)=O`, “inactive”; for `C[C@@H]1CN([C@H](C)CO)S(=O)(=O)c2ccc(/C=C/c3ccccc3)cc2O[C@@H]1CN(C)C(=O)c1ccc2c(c1)OCO2`, “inactive”.
For `C[C@@H]1CN([C@H](C)CO)C(=O)c2cc(NS(=O)(=O)c3ccc(Cl)cc3)ccc2O[C@@H](C)CCCCO[C@@H]1CN(C)Cc1ccc2c(c1)OCO2`, the compound was classed as inactive.
For `COc1ccc(S(=O)(=O)N(C)C[C@H]2OCCCC[C@H](C)Oc3ccc(NS(=O)(=O)c4ccc(C)cc4)cc3C(=O)N([C@@H](C)CO)C[C@H]2C)cc1`, the result was inactive.
With `CCNC(=O)C[C@H]1CC[C@@H]2[C@H](COC[C@H](O)CN2C(=O)Nc2ccc(C(F)(F)F)cc2)O1` the entry was “inactive”.
